Screening data: PubChem, National Center for Advancing Translational Sciences (NCATS)
PLK1 PBD block = blocks phosphopeptide binding to human PLK1 polo-box domain. 360,000 compounds, 2.8% hits. Potency, µM, inactives show max response, negative = inhibition, usual class: inhibitors. P53350. Plk1 PBD binding of FITC phosphopeptide, fluorescence polarization; note: potency is the fitted concentration of half-maximal effect; series mostly up to about 57 µM; % is set by controls: 0 for no effect and ±100 for the full control effect; nearly all actives have a fitted effect of over 65% in size
HP1b chromo inh = blocks HP1-beta chromodomain binding to methylated histone tails; AlphaScreen HP1-beta / biotin-H3K9me3 peptide binding; 390,000 compounds, 0.56% hits; Potency, µM (top dose mostly 114 µM), inactives show top-dose activity change, negative = inhibition, actives largely listed as inhibitors; note: potency is the fitted concentration of half-maximal effect; nearly all actives have a fitted effect of over 70% in size
Target sequence (P83916 whole entry, looked up): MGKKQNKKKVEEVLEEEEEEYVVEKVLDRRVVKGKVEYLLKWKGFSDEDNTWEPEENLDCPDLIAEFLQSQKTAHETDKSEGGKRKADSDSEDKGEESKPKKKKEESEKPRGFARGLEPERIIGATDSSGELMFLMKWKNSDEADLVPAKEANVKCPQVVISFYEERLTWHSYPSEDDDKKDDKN
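HP1-beta protein (50 nM final) preincubated 30 min at room temperature with biotinylated H3(1-18)K9me3 peptide (50 nM) in PBS pH 7.4, 0.01% Tween-20, then compound added for 30 min. AlphaScreen streptavidin donor/nickel chelate acceptor beads (10 ug/mL final), 30 min dark, luminescence read.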
PI5P4Ka inh = inhibitors of human PI5P4K alpha | PI5P4Kalpha enzyme, ADP-Glo luminescence, 60 min; hits give low values | max response, % | 330,000 compounds, 1.2% hits | P48426; active = max response of -50% or lower; inconclusive = between -30% and -50%; inactive = -30% or higher; note: value at the top dose of about 77 µM; % is set by controls: 0 for no effect and ±100 for the full control effect
Target sequence (P48426 whole entry, looked up): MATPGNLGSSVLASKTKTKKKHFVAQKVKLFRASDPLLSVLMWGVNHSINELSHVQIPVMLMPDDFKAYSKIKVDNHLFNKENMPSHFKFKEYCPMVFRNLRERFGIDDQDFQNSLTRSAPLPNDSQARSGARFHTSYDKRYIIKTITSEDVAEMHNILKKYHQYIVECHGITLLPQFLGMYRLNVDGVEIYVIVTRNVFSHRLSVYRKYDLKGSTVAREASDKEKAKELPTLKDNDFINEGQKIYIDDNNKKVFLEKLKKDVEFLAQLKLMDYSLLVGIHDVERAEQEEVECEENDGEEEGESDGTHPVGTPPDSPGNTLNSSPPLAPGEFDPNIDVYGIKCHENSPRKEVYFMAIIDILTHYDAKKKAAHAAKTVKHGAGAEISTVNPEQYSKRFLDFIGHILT
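ADP-Glo luminescence end-point read after a 60 min room-temperature kinase reaction of PI5P4Kalpha plus substrate, initiated with ATP at 5 microM final. Buffer: 0.038 M HEPES pH 7.4, EGTA, 0.1% CHAPS, 5% DMSO.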
BAZ2B inh = BAZ2B (human) inhibition. Q9UIF8. AlphaScreen BAZ2B-H3K14Ac peptide displacement. Potency, µM (top dose mostly 114 µM), for the others: at the highest dose activity change, negative = inhibition, most hits filed as inhibitors. 360,000 compounds, 4.4% hits. AID 504333; note: potency is the fitted concentration of half-maximal effect; % is set by controls: 0 for no effect and ±100 for the full control effect; nearly all actives have a fitted effect of over 60% in size
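BAZ2B (50 nM) with biotin-H3(5-23)K14Ac peptide (50 nM) in PBS pH 7.4, 0.01% Tween-20, preformed 30 min, then compound 30 min at room temperature; top concentration 110uM. AlphaScreen streptavidin donor/nickel chelate acceptor beads (10 ug/mL final), 20 min dark, signal read.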
G9a inh = blocks human histone lysine methyltransferase G9a; Q96KQ7; G9a H3K9 monomethylation, AlphaScreen, 2 h; Potency, µM (series often up to 102 µM), inactives show at the top dose activity, negative = inhibition, hits mostly inhibitors; 350,000 compounds, 8.8% hits; AID 504332; note: potency is the fitted concentration of half-maximal effect; % is set by controls: 0 for no effect and ±100 for the full control effect; nearly all actives have a fitted effect of over 75% in size
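AlphaScreen read-out: biotin-H3K9 peptide (500 nM) methylation by 20 nM enzyme with 20 uM SAM, 2 h at room temperature after 15 min compound preincubation; anti-monomethyl H3K9 antibody plus donor/acceptor beads, 10 min dark.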
JMJD2A Tudor = blocks the human JMJD2A Tudor domain; O75164; AlphaScreen JMJD2A-Tudor / H3K4me3 peptide binding; Potency, µM (highest dose often 114 µM), without a hit: at the highest dose activity change, negative = inhibition, most hits filed as inhibitors; 390,000 compounds, 4.4% hits; AID 504339; note: potency is the fitted concentration of half-maximal effect; % is set by controls: 0 for no effect and ±100 for the full control effect; nearly all actives have a fitted effect of over 50% in size
* = called active by the depositor; ? = inconclusive; / = no result given; [ ] = dose if it differs, or a comment. An excerpt weighted towards active compounds, which were near 12% of everything screened. Unless noted, calls come from the whole dose curve; as a rule, active = well fitted curve in the direction sought with a large enough effect; inconclusive = small, poorly fitted or top-dose-only effect, or another doubt; inactive = no such curve, though single readings can be large; an effect the other way counts as inactive or inconclusive.

SMILES	PLK1 PBD block	HP1b chromo inh	PI5P4Ka inh	BAZ2B inh	G9a inh	JMJD2A Tudor
Cc1ccc(S(=O)(=O)N2CCc3c2cc([N+](=O)[O-])cc3[N+](=O)[O-])cc1	-21%	?	-3	?	-12%[2.33 µM]	32µM*
CC1CCc2c(sc(NC(=O)CSc3ncn[nH]3)c2C#N)C1 (configuration not stated)	3%	45%	4	-7%	12%[59 µM]	-8%
O=C(COC(=O)c1cncc(Br)c1)NCc1ccco1	?	30%	-21	32µM*	-22%[0.0925 µM]	-36%
Cc1cccc(NC(=O)c2cnn3ccccc23)c1C	27µM*	7%	-1	2%	-9%[12.7 µM]	-2%[11.4 µM]
Cc1ccc(NC(=O)COC(=O)c2ccccc2Nc2ccccc2)cc1	0%	28%	32	-37%	-49%[59 µM]	-4%
Cc1ccc(NCc2ccncc2)c(Br)c1	-6%	28µM*	7	22µM*	/	1.6µM*
Cc1ccc(S(=O)(=O)N2CCN(C(=O)C3CC3C)CC2)c(C)c1 (configuration not stated)	-3%	32%	1	-8%	-3%	3%
Cc1ccc2[nH]c(=O)c(CN(Cc3cccs3)Cc3nnnn3Cc3ccco3)cc2c1	/	5%[57 µM]	/	/	/	?
CCCCCNC(=O)c1ccc2c(=O)[nH]c3c(C(=O)NCC4CCCO4)sc(=S)n3c2c1 (configuration not stated)	27µM*	?	-26	-39%	?	-33%[57.1 µM]
CC(=O)N1CCc2c(sc3c2c(=O)n(-c2ccccc2)c(=O)n3Cc2ccccc2Cl)C1	30µM*	?	-5	?	?	-23%[57.1 µM]
Cc1ccc(NC(=O)CCS(=O)(=O)c2ccc(Br)s2)c(Br)c1	/	7%	/	0%	-25%[59 µM]	-3%
CCS(=O)(=O)N1CCN(C(=O)c2cccc3ccccc23)CC1	1%	18%	-5	-3%	7%[0.501 µM]	-10%
COc1ccc(CN2CCNC(=O)C2CC(=O)N(C)C2CCOCC2)cc1OC (configuration not stated)	-10%	/	-2	/	/	/
O=C(c1ccco1)[C@@H]1[C@@H]2C(=O)N(c3ccc(Br)cc3)C(=O)[C@@H]2C2c3ccccc3C=CN21 (some centres not stated)	?	-21%	-24	?	-2%[2.33 µM]	?
Cc1cc(OCC[N+]2(C)CCCCC2)nc2ccccc12	-25%	-19%	3	-11%	?	40µM*
COc1ccc(-c2nc(C#N)c(N3CCN(c4ccccc4)CC3)o2)cc1	-3%	-24%	0	?	8.9µM*	?
CCOc1ccc(Cl)cc1/C=N/NC(=O)c1ccccc1	-6%	14%	-9	18%	20%[59 µM]	-2%
COCCNC(=O)c1c(NC(=O)c2cc(=O)c3cc(C)cc(C)c3o2)sc2c1CCCC2	/	4%	/	-2%	-2%[59 µM]	-18%
Cc1ccc2cc(CN(CCCN3CCOCC3)C(c3nnnn3Cc3ccco3)C(C)C)c(=O)[nH]c2c1C (configuration not stated)	-24%	-33%	/	/	/	-31%
COc1ccc(OCC(=O)N2CCN(c3cccc(Cl)c3)CC2)cc1	-2%	12%	13	4%	-2%[59 µM]	-19%
CC1CCCN(C(=S)Nc2ccc(F)cc2)C1 (configuration not stated)	-18%	20%	0	-27%	-20%	-11%
C=CCn1c(SCC(=O)N(CC)C2CCS(=O)(=O)C2)nc2cc(C(=O)O)ccc2c1=O (configuration not stated)	-13%	35%	-64*	7%	115%[12.7 µM]	-3%
C/C(=N/NC(=O)c1cnccn1)c1cccs1	-7%	29%	-9	?	-10%[59 µM]	25µM*
Cc1ccc(/C=N/n2c(C)nnc2C)o1	21µM*	2%	-29	-5%	23%[59 µM]	?
Cc1cc2c(s1)c1c(C)nn(Cc3ccc(F)cc3)c(=O)c1n2C	/	/	/	1%	-1%[12.7 µM]	/
SMILES	PLK1 PBD block	HP1b chromo inh	PI5P4Ka inh	BAZ2B inh	G9a inh	JMJD2A Tudor
O=C(CCn1cnc2ccccc2c1=O)NCc1ccccc1	/	-12%[57 µM]	/	?	?	89µM*
CC(=O)Nc1ncc2c(n1)CC(c1ccco1)CC2=O (configuration not stated)	-3%	44%	1	-3%	-10%	-7%
Cc1cc(-c2ccccc2C(=O)NC2CCCCC2)on1	4%	9%	-5	-3%	/	5%
CCc1nnc(NS(=O)(=O)c2ccc(NC(=O)OC)cc2)s1	-28%	70%	/	-24%	18µM*	-1%
Cc1ccnc2ccc(SC(F)(F)F)cc12	-10%	33%	0	-36%	-16%	-10%
CCOC(=O)CSc1nc2c(sc3ccccc32)c(=O)n1CCO	/	-35%	/	-20%	2%[59 µM]	56µM*
Cc1cccc(N=C2NC(=O)/C(=C/c3cccn3C)S2)c1	-20%	2%	-4	40µM*	/	?
CC1CC(=O)c2cc(-c3ccccc3)oc2C1 (configuration not stated)	4%	/	-2	/	/	/
O=[N+]([O-])c1cc([N+](=O)[O-])c(Oc2c(Cl)cccc2Cl)cc1NN1CCCCC1	-14%	?	-3	?	25µM*	?
C/C(=N\NC(=O)c1nc2ccccn2c1C)c1cc2ccccc2o1	?	25%	2	-20%	-14%	-12%
CC(C(=O)O)n1c(-c2ccn[nH]2)n[nH]c1=S (configuration not stated)	15µM*	-9%	-6	-17%	?	-11%[11.4 µM]
CC1(C)CC(=O)c2c(O)cc(O)cc2O1	2%	22%	/	-4%	5%[12.7 µM]	-11%
O=C(Cn1cc(SCc2ccc(Cl)cc2)c2ccccc21)N1CCCC1	/	42%	/	6%	-7%[59 µM]	-16%
COc1ccc(OC)c(/C=C2\SC(=S)N(NS(=O)(=O)c3ccccc3)C2=O)c1	?	-3%	?	40µM*	-37%[12.7 µM]	?
COc1cc(-c2c(C#N)c(N)nc3[nH]c(=S)[nH]c(=O)c23)ccc1O	3%	43%	-67*	-5%	71µM*	-14%
CCCCN1C=CC(=C2C(=O)c3ccccc3C2=O)C=C1	3%	41%	-16	22%	50µM*	-4%
CS(=O)(=O)C1=NSC2=NC(=O)/C(=C\c3ccc(OC(=O)c4ccco4)c(Br)c3)C(=N)N21	24µM*	-5%[57 µM]	-73*	56µM*	20µM*	?
CCC(CC)C(=O)Nc1c(C(=O)N2CCN(c3ccccc3)CC2)oc2ccccc12	1%	36%	7	-32%	-21%[59 µM]	8%
Nc1ccc2c(c1)OC1(CCCCC1)O2	-8%	?	-23	?	-17%[59 µM]	56µM*
CCOc1cc(C2NC(=O)c3c(sc4c3CCN(C)C4)N2)ccc1OC(=O)c1ccc(F)cc1 (configuration not stated)	/	24%	/	-1%	-30%[59 µM]	-11%
COc1cc(/C=N/Nc2ccc(Cl)c(C(=O)O)c2)ccc1OC(=O)c1ccccc1F	?	-11%	1	?	40µM*	?
O=C(Nc1cc(S(=O)(=O)N2CCCCC2)ccc1O)c1ccccc1NS(=O)(=O)c1ccc(F)cc1	27µM*	-19%	-10	-27%	?	?
